Reference: PubChem BioAssay AID720596 (The Scripps Research Institute Molecular Screening Center, 2013)
Several values for one entry are separate records, joined by “and”; a condition that tells them apart may be missing. Equal entries are not always repeated. About 1,600 (0.43%) of roughly 370,000 compounds were called active. No stated cut-off is given here; in the data, active means inhibition above about 24%; inactive means the rest. For the sample, actives were picked, then their nearest neighbours and some compounds at random.

target: Major prion protein (Homo sapiens) (UniProt P04156); test: reduces human prion protein on the cell surface, primary screen, cell-based, TR-FRET (AID 720596); conditions: cell surface PrPC, TR-FRET read-out; at 13.8 µM; stronger effect = higher value; further: 0% = median of the test wells and 100% = reference compound wells

SMILES	inhibition
Cc1ccc(CC(=O)Nc2ccc(S(=O)(=O)N3CCOCC3)cc2)cc1C	10.2% (inactive)
COc1ccc(OC)c(NC(=O)c2cc(-c3cc(F)ccc3OCC3CCCO3)n[nH]2)c1 (stereo not drawn)	84.9% (active)
CN(C(=O)CSc1nc(C2CC2)nc2ccccc12)c1nc(-c2ccccc2)cs1	-2.06% (inactive)
CCc1c(C)[nH]c(=S)c(C#N)c1C	10% (inactive)
O=C(NC1CCCC1)C1c2ccccc2OCC(=O)N1CC(F)(F)F (stereo not drawn)	1.68% (inactive)
CCOc1ccc(CCNC(=O)C2CCN(c3ccc(N4CCOCC4)nn3)CC2)cc1OCC	-16.1% (inactive)
CC(=O)Nc1cccc(OCC(=O)/C=C2\N(C)c3ccccc3C2(C)C)c1	29.7% (active)
O=C(Nc1c(Cl)c(C2CC2)nn1-c1ccccc1)C(Cl)(Cl)Cl	1.29% (inactive)
Cc1c(S(=O)(=O)N2CC(C)CC(C)C2)c(=O)n(C)c(=O)n1C (stereo not drawn)	5.95% (inactive)
O=C(/C(=N\O)n1cncn1)c1ccc(Br)cc1Br	-3.03% (inactive)
COCC1CCN(C(=O)C2CCC(=O)N(Cc3cccc(C(F)(F)F)c3)C2)CC1 (stereo not drawn)	9.85% (inactive)
CCN(CC)c1ccc(C(=O)NNC(=O)CCc2nc3ccccc3c(=O)[nH]2)cc1	1.99% (inactive)
COc1ccc(C)cc1NC(=O)CNCc1cccs1	0.34% (inactive)
Cc1oc(-c2ccccc2Cl)[n+]([O-])c1C	-0.12% (inactive)
C=CCN(c1ccccc1C(=O)NCC(=O)OCC)S(=O)(=O)c1ccc(C)cc1	5.82% (inactive)
CCNC(=O)Nc1ccc(S(=O)(=O)Nc2cnc(C)nc2C)cc1	-5.43% (inactive)
CCOc1ccccc1OCCCNCc1ccccc1	-4% (inactive)
Cc1nnc(SCC(=O)NCc2cccs2)[nH]c1=O	0.4% (inactive)
COc1cccc(NC(=S)C(C#N)=C2N(C)c3ccccc3N2C)c1	-1.55% (inactive)
Cc1sc2ncnc(SCC(=O)NC3CCS(=O)(=O)C3)c2c1C (stereo not drawn)	9.26% (inactive)
Cn1cc(CN2CCCCC2c2ccccn2)c(-c2ccc3c(c2)OCCO3)n1 (stereo not drawn)	-3.25% (inactive)
O=C(Nc1nnc([C@H]2C[C@H](O)[C@@H](CO)O2)s1)c1cccc(Cl)c1	-5.24% (inactive)

SMILES	inhibition
CN1CCn2cnc(C(=O)NCC(=O)OC(C)(C)C)c2C1=O	-0.34% (inactive)
O=C(c1ccc(-c2ccccc2)cc1)C1CCCN(C(=O)c2cncs2)C1 (stereo not drawn)	6.46% (inactive)
O=C(CCN1CCCO1)N1CCCC(N2CCN(c3cccc(C(F)(F)F)c3)CC2)C1 (stereo not drawn)	1.86% (inactive)
COc1ccc(-c2cc(C(F)(F)F)nc(S(C)(=O)=O)n2)cc1OC	43.6% (active)
CC(=O)N1c2ccc(S(=O)(=O)N3CCC(C(=O)NC4CCCCC4C)CC3)cc2CC1C (stereo not drawn)	6.59% (inactive)
Cc1noc(C)c1NC(=O)Nc1ccc2c(c1)C(=O)N([C@H](C)CO)C[C@H](C)[C@@H](CN(C)S(=O)(=O)c1cn(C)cn1)O2	3.79% (inactive)
O=C(COC(=O)CNS(=O)(=O)c1ccc(F)c(F)c1F)NC1CCCC1	-0.54% (inactive)
O=C(OCC(=O)N1CCCCC1)c1ccc(OC(F)(F)F)cc1	8.76% (inactive)
N#C/C=C1\Sc2ccccc2C(=O)N1CC(=O)N1CCN(S(=O)(=O)c2ccccc2)CC1	59.8% (active)
CCC(C)NC(=O)c1nn(C)c(=O)c2ccccc12 (stereo not drawn)	-2.76% (inactive)
O=C(CN1C(=O)C2C3C=CC(C3)C2C1=O)Nc1nc(-c2ccccn2)cs1 (stereo not drawn)	2.72% (inactive)
COc1ccc(Cn2cccc(NC(=O)Nc3ccc(C#N)cc3)c2=O)cc1	4.26% (inactive)
CCOC(=O)c1c(-c2ccccc2)oc2cc(Br)c(O)cc12	58.6% (active)
COc1cccc(C(=O)N2CCCC(CCC(=O)NCc3ccc(F)c(F)c3)C2)c1 (stereo not drawn)	1.57% (inactive)
COc1ccc(Cl)cc1NC(=O)COc1ccc2c(c1)OCO2	0.61% (inactive)
CC1=CC2=NC(=O)CC(C)(C(=O)N(CC(=O)NC(C)(C)C)Cc3ccccc3)N2C=C1 (stereo not drawn)	-11.9% (inactive)
CCC(C)(O)C(=O)OC1C(=O)OC2CC3C(C)=CC(=O)C(O)C3(C)C3C4(O)OCC23C1C(C)C4O (stereo not drawn)	83.1% (active)
Clc1ccc(-c2cc(COc3ccccc3)no2)cc1Cl	-6.65% (inactive)
Cc1ccc(SC(CC(=O)c2ccc(C(C)(C)C)cc2)C(=O)O)cc1 (stereo not drawn)	-2% (inactive)
Cc1ccc(N2C(=O)N3[C@@H]4c5ccccc5OC[C@@H]4[C@@H](c4ccccc4)[C@@]3(C)C2=O)cc1	-0.71% (inactive)
c1ccc(-n2ncc(-c3nn[nH]n3)n2)cc1	1.91% (inactive)
Cc1c(Br)c([N+](=O)[O-])nn1C(C)C(=O)Nc1nccs1 (stereo not drawn)	-4.47% (inactive)

SMILES	inhibition
CCOC(=O)c1c(C)[nH]c(=S)c(C#N)c1-c1ccccc1	36.6% (active)
C=CCn1c(=S)[nH]c2scc(-c3ccco3)c2c1=O	4.26% (inactive)
CCN(Cc1ccccc1)C(=O)CN1C(=S)NC(C)(C)CC1C (stereo not drawn)	6.01% (inactive)
CCCCn1c(SCc2ncc(-c3ccccc3)o2)nc2cc(S(N)(=O)=O)ccc21	2.37% (inactive)
Cc1ccc(C)c(NC(=O)CCS(=O)(=O)c2ccccc2)c1	4.81% (inactive)
COc1ccc(C[C@H]2CN3C(=NC[C@H]3C)N2CCNC(=O)CCC2CCCCC2)cc1	-0.91% (inactive)
CCC(C)[C@@H](C(=O)OC)N(CCc1cn(Cc2ccccc2)nn1)S(=O)(=O)c1ccccc1Br (stereo partly drawn)	2.07% (inactive)
CC(C)(C)NC(=O)c1cccc(NC(=O)Cc2ccc(Br)cc2)c1	11% (inactive)
COc1ccc(OC)c(-n2c(=S)[nH]c3cc(C(=O)N4CCCCC4)ccc3c2=O)c1	2.99% (inactive)
Oc1c(Cl)cc(Cl)c(Cl)c1Cc1c(O)c(Cl)cc(Cl)c1Cl	28.9% (active)
COc1cc(F)ccc1-c1cc(C(=O)NCC2CCCCC2)[nH]n1	9.68% (inactive)
O=C(Nc1cccn(Cc2c(Cl)cccc2Cl)c1=O)c1ccc(Cl)cc1	2.47% (inactive)
O=C(COC(=O)c1cc2c(s1)CCCC2)NCc1ccccc1Cl	0.1% (inactive)
CC(C)n1c(=S)[nH]c2cc(C(F)(F)F)ccc21	-2.04% (inactive)
O=C(COC(=O)CNC(=O)C1CCCCC1)Nc1cccc(F)c1	-5.42% (inactive)
CC1=CCC2C(=O)N(c3cccc(C(=O)NC(C)c4ccccc4)c3)C(=O)C2C1 (stereo not drawn)	-1.98% (inactive)
CCOc1ccc(S(=O)(=O)N(CC(=O)O)c2ccccc2)cc1	-3.25% (inactive)
C=CCNC(=O)CSc1nc2scc(-c3ccco3)c2c(=O)n1CC=C	25.2% (active)
COC(=O)Cc1nc2c(N)nc(N)nc2[nH]c1=O	4.68% (inactive)
Cc1[nH]c(C)c(S(=O)(=O)N2CCC(C)CC2)c1C(=O)N1CCCC1	-7.7% (inactive)
C=C(C)c1cccc(C(C)(C)NC(=O)NCCN(CC)CC)c1	-1.16% (inactive)
C=CCC[C@@H](CCCCC)OC(=O)/C=C/[C@@H](O)[C@H](O)C[C@H](O)CC=C	-5.85% (inactive)

SMILES	inhibition
CCOC(=O)C1CCN(C(=O)C2CCCN(S(=O)(=O)c3ccc(OC)c(Cl)c3)C2)CC1 (stereo not drawn)	-3.34% (inactive)
CCCCCn1nnnc1-c1nc2cc3ccccc3cc2[nH]c1=O	-2.3% (inactive)
CCc1c(C)nc2cc(-c3cccs3)[nH]n2c1=O	37.9% (active)
CCNc1nc(NCC)nc(N(C)n2cnnc2)n1	3.48% (inactive)
O=C(Nc1cccn(Cc2ccccc2Cl)c1=O)NC1CCCCC1	24.9% (active)
CC(C)C(=O)N1CCC2(CC1)Oc1ccc(F)cc1C(=O)C21CC(c2ccccc2)=NO1 (stereo not drawn)	-0.07% (inactive)
O=C(/C=C/c1ccc([N+](=O)[O-])o1)NNC(=O)c1ccc(F)cc1	64.7% (active)
CC(=O)c1sc2nc(SCC(=O)N3CCCCC3)[nH]c(=O)c2c1C	34.2% (active)
Cc1ccc(C)c(NC(=O)C2CC(=O)N(C(C)C)C2)c1 (stereo not drawn)	1.81% (inactive)
O=C(Nc1ccccn1)C1CCN(S(=O)(=O)c2ccc3c(c2)OCCO3)CC1	-7.97% (inactive)
C=CCN1C(=O)C2(C(C(=O)OCC)=C(N)Oc3c2c(=O)oc2ccccc32)c2ccccc21 (stereo not drawn)	8.11% (inactive)
O=C(CCCNS(=O)(=O)c1cccc2nsnc12)NCCN1CCN(c2ccccc2F)CC1	-22.9% (inactive)
O=C(CCCCCN1C(=O)C2C3C=CC(C3)C2C1=O)Nc1ccccc1 (stereo not drawn)	3.7% (inactive)
CC(C)c1ccc(S(=O)(=O)N2CCN(C(=O)CN3C(=O)NC(C)(c4ccccc4)C3=O)CC2)cc1 (stereo not drawn)	-0.25% (inactive)
COC(=O)C(c1ccccc1)N1CCCCCC1 (stereo not drawn)	-4.88% (inactive)
c1ccc(CCC2=NCCn3cccc32)cc1	-4.1% (inactive) and -18.3% (inactive)
COC(=O)c1sccc1NC(=O)CC1C(=O)NCCN1C(=O)Nc1ccc(F)cc1F (stereo not drawn)	4.59% (inactive)
Cc1ccc(Oc2cnn(-c3ccccc3)c(=O)c2Br)cc1	32.8% (active)
N#Cc1c(-c2ccc(F)cc2)cc(C2CC2)nc1SCC(=O)c1cccs1	8.6% (inactive)
CC(C)(C)c1ccc(C(=O)Nc2cc(Cl)c(Br)cc2C(=O)O)cc1	21% (inactive)
CNC(=O)C1CN(C(=O)c2cccc(S(=O)(=O)N3CCc4ccccc43)c2)c2ccccc2O1 (stereo not drawn)	4.01% (inactive)
C=CCn1c(SCC(=O)c2c(N)n(C)c(=O)n(C)c2=O)nc2sc(CC)cc2c1=O	2.42% (inactive)
